# Data from PubChem BioAssay AID2283218 (EPA ToxCast).
# Activity calls are given as the source filed them. Rule for the calls: active = hit-call score of the fitted dose curve at least 0.9, where 1 is the maximum; inactive = score below 0.9.
# Biological target: human Zeta Chain of T Cell Receptor Associated Protein Kinase 70 (ZAP70), ZAP70 (gene 7535) (UniProt P43403)
# Assay: NVS_ENZ_hZAP70: NovaScreen (NVS) Enzymatic Assay for human Zeta Chain of T Cell Receptor Associated Protein Kinase 70 (ZAP70)
# Experimental: NVS_ENZ_hZAP70 is a biochemical, single-readout assay that uses extracted gene-proteins in a cell-free assay. Measurements were taken 0 hour after chemical dosing in a 96-well plate.NVS_ENZ_hZAP70 is one of one assay component(s) measured or calculated from the NVS_ENZ_hZAP70 assay. It is designed to make measurements of enzyme activity, a form of enzyme reporter, as detected with fluorescence intensity signals by Fluorescence and electrophoretic mobility shift technology.Data from the assay component NVS_ENZ_hZAP70 was analyzed into 1 assay endpoint. This assay endpoint, NVS_ENZ_hZAP70, was analyzed in the positive analysis fitting direction relative to DMSO as the negative control and baseline of activity. Using a type of enzyme reporter, loss-of-signal activity can be used to understand changes in the enzymatic activity as they relate to the gene ZAP70. Furthermore, this assay endpoint can be referred to as a primary readout, because this assay has produced multiple assay endpoints where this one serves a enzymatic activity function. To generalize the intended target to other relatable targets, this assay endpoint is annotated to the kinase intended target family, where the subfamily is non-receptor tyrosine kinase. […]
# human Zeta Chain of T Cell Receptor Associated Protein Kinase 70 (ZAP70), ZAP70 (gene 7535), sequence (P43403 whole entry, looked up): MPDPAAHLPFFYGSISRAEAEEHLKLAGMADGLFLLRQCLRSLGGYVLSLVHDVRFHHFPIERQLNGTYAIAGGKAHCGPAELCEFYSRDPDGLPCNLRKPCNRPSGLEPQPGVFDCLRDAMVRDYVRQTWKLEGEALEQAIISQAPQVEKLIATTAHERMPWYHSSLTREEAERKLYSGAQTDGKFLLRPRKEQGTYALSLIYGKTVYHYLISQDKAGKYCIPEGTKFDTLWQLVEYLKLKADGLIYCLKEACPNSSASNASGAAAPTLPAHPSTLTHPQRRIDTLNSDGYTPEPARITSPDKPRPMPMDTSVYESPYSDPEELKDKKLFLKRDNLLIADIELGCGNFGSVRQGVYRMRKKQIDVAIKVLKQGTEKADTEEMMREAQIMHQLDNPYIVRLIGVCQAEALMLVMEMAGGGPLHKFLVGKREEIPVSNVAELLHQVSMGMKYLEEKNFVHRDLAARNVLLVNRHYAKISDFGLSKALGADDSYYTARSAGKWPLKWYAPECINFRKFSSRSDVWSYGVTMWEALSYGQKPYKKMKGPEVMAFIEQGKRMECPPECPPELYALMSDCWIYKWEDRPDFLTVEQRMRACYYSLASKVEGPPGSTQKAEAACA
Compound,outcome,AC50
O=C(O)C(F)(F)C(F)(F)C(F)(F)C(F)(F)C(F)(F)C(F)(F)C(F)(F)F,inactive,–
O=S(=O)(O)C(F)(F)C(F)(F)C(F)(F)C(F)(F)C(F)(F)C(F)(F)C(F)(F)C(F)(F)F,–,12.3 µM (active)
